Screens: PubChem, Buhrlage Lab, Dana-Farber Cancer Institute and Novartis Institutes for BioMedical Research (Cambridge, Mass)
An excerpt weighted towards active compounds, which were near 14% of everything screened.
USP28 inh = blocks human USP28 ubiquitin-rhodamine cleavage. Q96RU2. purified USP28, Ub-rhodamine cleavage fluorescence, 30 min. inhibition, % at 25 µM. 47,000 tested, 3% active. AID 1645857
USP30 block = human USP30 deubiquitinase inhibition | 47,000 tested, 5.3% active | purified USP30, Ub-rhodamine cleavage fluorescence | inhibition, % at 25 µM
USP10 block = inhibitors of human USP10 deubiquitinase. Q14694. purified USP10, Ub-rhodamine fluorescence, 60 min. inhibition, % at 20 µM. 47,000 tested, 1.1% active. AID 1645856
Target sequence (Q14694 whole entry, looked up): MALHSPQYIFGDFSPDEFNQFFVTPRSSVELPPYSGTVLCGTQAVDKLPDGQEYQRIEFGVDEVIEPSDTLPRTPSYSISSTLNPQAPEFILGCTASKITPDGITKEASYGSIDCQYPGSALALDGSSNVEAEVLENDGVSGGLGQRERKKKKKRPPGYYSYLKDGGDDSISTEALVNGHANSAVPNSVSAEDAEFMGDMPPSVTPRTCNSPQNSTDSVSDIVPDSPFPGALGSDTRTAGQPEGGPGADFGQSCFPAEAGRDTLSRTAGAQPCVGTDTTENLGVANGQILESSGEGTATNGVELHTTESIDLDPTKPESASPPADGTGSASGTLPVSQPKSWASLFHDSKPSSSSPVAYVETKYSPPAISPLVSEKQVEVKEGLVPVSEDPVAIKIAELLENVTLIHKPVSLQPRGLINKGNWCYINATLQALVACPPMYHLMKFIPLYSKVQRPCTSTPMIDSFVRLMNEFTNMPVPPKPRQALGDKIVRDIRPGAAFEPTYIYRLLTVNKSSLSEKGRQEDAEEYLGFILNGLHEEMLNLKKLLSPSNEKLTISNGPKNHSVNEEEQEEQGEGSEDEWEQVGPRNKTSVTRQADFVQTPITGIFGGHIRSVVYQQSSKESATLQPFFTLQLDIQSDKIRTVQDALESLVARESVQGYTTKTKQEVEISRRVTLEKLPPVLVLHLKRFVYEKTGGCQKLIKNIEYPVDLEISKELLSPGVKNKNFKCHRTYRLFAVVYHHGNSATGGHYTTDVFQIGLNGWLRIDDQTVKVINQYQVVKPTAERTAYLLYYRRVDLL
USP8 block = inhibitors of human USP8 deubiquitinase. P40818. purified USP8, Ub-rhodamine cleavage fluorescence, 30 min. inhibition, % at 20 µM. 47,000 tested, 4.2% active
USP17 block = inhibitors of human USP17 deubiquitinase; A8MUK1; purified USP17, Ub-rhodamine cleavage fluorescence, 3 h; inhibition, % at 50 µM; 47,000 tested, 6.5% active; AID 1645855
Starred values were filed as active, the others as inactive; i = inactive; . = not tested or not shown. Cut-off read from the data, not from the text of the source: active = inhibition above about 30%; inactive = the rest.

SMILES	USP28 inh	USP30 block	USP10 block	USP8 block	USP17 block
COc1ccc(CCC(=O)Nc2cc(F)c3nc(N4CCOCC4)ccc3c2)cc1	14	12	2	47*	2
O=C(NCc1ccc(-c2nc3cnccc3o2)cc1)c1ccccc1Cl	-9	-26	-1	16	38*
Cc1cccc(NC(=O)Cn2c(C)ncc(C(=O)NC3CC3)c2=O)c1	11	14	2	0	12
CCOC(=O)c1c(-n2cccc2)c2cc(OC)ccc2n1CC(C)=O	-23	-63	-5	-2	-18
N#Cc1ccc(NC(=O)COc2ccc3oc4ccccc4c3c2)cc1	3	2	2	4	45*
CCOc1ccc(NC(=O)C2CCCN(c3cnc4nccnc4c3)C2)cc1 (centres undefined)	-205	i	-11	-60	-130
Cc1cccc(C(=O)Nc2cc(C(C)(C)C)on2)c1	25	6	3	5	7
Cc1ccc(NC(=O)Cn2ncc3c(N4CCCC4)ncnc32)cc1	16	5	0	-12	-5
O=C(CC(=O)c1c(F)cccc1F)c1ccccc1O	26	30*	3	26	26
Cc1ccccc1NC(=O)c1nc(-c2cn(Cc3ccc(F)cc3)nn2)no1	12	9	35*	95*	78*
CCc1ccccc1NS(=O)(=O)c1ccc2c(c1)N(C(C)=O)CC(C)S2 (centres undefined)	9	21	5	6	0
COc1ccc(CC(=O)Nc2nc3c(s2)CCC3)cc1	22	-3	-1	23	13
O=c1[nH]c2ccccc2c(=O)n1CCc1nc(-c2ccc(F)cc2)no1	-7	0	0	-7	36*
Cc1[nH]c2ccccc2c1CCNC(=O)c1cc2cc(Cl)ccc2oc1=O	8	2	-3	56*	23
O=C(CC1C=CCC1)N1CCC(c2ccc(Nc3ccc(F)cn3)cn2)CC1 (centres undefined)	-7	-50	-2	8	32*
COc1cc2c(cc1OC)-c1cc(N(C(C)=O)c3ccc4c5c(cccc35)CC4)nc(=O)n1CC2	-16	-96	-14	12	38*
Cc1nn(C)c(C)c1CN(C(=O)C(C)Oc1ccccc1F)C1CC1 (centres undefined)	.	.	0	3	-8
Cc1nn(C)c(C)c1CNC(=O)C1CCN(c2nnc3ccc(C(F)(F)F)cn23)CC1	38*	12	-2	6	4
COc1ccc(NC(=O)Cn2cc(C(=O)c3ccc(OC)cc3)c(=O)c3cc4c(cc32)OCCO4)cc1	7	10	6	44*	6
Fc1cccc(Nc2nc(-c3ccccn3)nc3ccccc23)c1	7	25	18	-291	43*
Cn1c(CC2CCN(C(=O)NCCc3ccccc3)C2)nc2cccnc21 (centres undefined)	-23	-54	-8	-12	-13
FC(F)(F)c1ccnc(Nc2nccc(C3CCN(Cc4ncc[nH]4)C3)n2)c1 (centres undefined)	-49	-13	-6	-112	-26
COc1ccccc1S(=O)(=O)N1CC[C@@H]2CN(C)[C@@H]2C1	7	18	1	-1	56*
O=C(Cc1ccccc1)N[C@@H](Cc1ccccc1)C(=O)N1CCC2(CC1)NCCc1[nH]cnc12	-17	-56	-4	-2	-2
Cc1ccccc1-n1nc2c(c1NC(=O)c1ccc(F)c(F)c1)CS(=O)(=O)C2	-4	-2	1	-23	-8
SMILES	USP28 inh	USP30 block	USP10 block	USP8 block	USP17 block
CC(=O)c1sc(NC(=O)/C=C/c2ccccc2)nc1-c1ccccc1	5	0	5	12	74*
Cc1ccc2nc(N3C(=O)c4oc5ccccc5c(=O)c4C3c3ccco3)sc2c1 (centres undefined)	4	-49	10	12	-9
Cc1nnc(-c2ccc3ccn(CC(=O)N4CCc5ccccc54)c3c2)o1	2	-12	-3	2	20
CCn1c(Cn2cccn2)nc2cc(NC(=O)C3CCCCC3)ccc21	38*	13	4	-1	-60
Cc1cccc(-c2nc(Cn3c(=O)n(C(C)C)c(=O)c4ccccc43)c(C)o2)c1	13	20	5	18	8
Cc1c(NC(=O)/C=C/c2cccc(Cl)c2Cl)cccc1-n1cnnn1	0	43*	20	80*	25
CC(C)c1ccc(S(=O)(=O)N2CCC3(CC2)COCCN(c2ncccn2)C3)cc1	-16	-7	0	-309	-53
Cc1cc(Br)c(C(C)C)c(Br)c1OC(=O)c1ccco1	48*	-11	3	7	4
Cc1ccc(CSc2nnc(CNC(=O)c3ccc(F)cc3)n2-c2ccccc2)cc1	7	23	0	2	11
O=C(NCc1cccc(F)c1)NC1CCN(c2ccccc2)C1=O (centres undefined)	10	20	3	14	44*
O=C1NCCCCCN1C(=O)c1ccccc1	7	19	0	0	7
CCCc1cc(=O)n2[nH]c(-c3ccc(C)cc3)cc2n1	-10	-7	1	2	43*
Cc1c(S(=O)(=O)N2C[C@@H](c3cccnc3)[C@@]3(CCCC(=O)N3)C2)cnn1C	-13	-17	-2	-1	-2
c1ccc(-c2cnc(CSc3nc4ccccc4[nH]3)o2)cc1	-19	-45	-4	-67	-27
Cc1noc(NS(=O)(=O)c2ccc(NC(=O)CSc3ccc4ccccc4c3)cc2)c1C	36*	11	28	68*	52*
CC(C)c1cc(N2CCCCC2)n2nc(-c3cccnc3)nc2n1	.	.	1	4	-5
O=C(NCCc1ccccc1)c1cn2cc(Cl)ccc2n1	4	0	1	0	-1
CCOC(=O)Cn1c(-c2ccc(Cl)cc2)ccc(C#N)c1=O	16	30*	6	31*	14
O=C(Nc1ccccc1F)N1CC2CN(S(=O)(=O)c3ccc(F)cc3)CC(C1)O2	0	6	1	5	2
COc1ccc(CN2C[C@@H]3C[C@]3(c3ccccc3)C(=O)c3ncccc32)cc1	-7	-108	1	84*	60*
Cc1cccc(C(=O)N2CCN(c3nc(-c4ccc(Cl)cc4)no3)CC2)c1	18	40*	2	9	13
Cc1ccc(S(=O)(=O)N(CC(=O)Nc2ccc3c(c2)OCCO3)c2ccccc2F)cc1	25	25	8	12	4
Cc1noc(NS(=O)(=O)c2ccc(NC(=O)COc3ccc(N(C)C(=O)c4ccc(Cl)cc4)cc3)cc2)c1C	.	.	16	5	-28
CSc1nc2ncc3c(=O)n(Cc4ccco4)ccc3n2n1	-4	-4	4	8	8
Oc1sc(C=Nc2cc(Cl)ccc2Cl)c2ccccc12	0	-58	-10	47*	54*
Cc1cccc(NC(=O)NCCc2cn(C)c3ncccc23)c1C	0	1	0	2	-2
Cc1cc(-c2cnc(N3CCCCC3)nc2C2CCN(c3cnccn3)CC2)on1	8	34*	-2	6	17
Cc1ccc(Nc2nc(C(=O)NCc3ccccc3)cc3occc23)cc1	0	-64	5	17	32*
COc1cccc(-n2ccc(=O)c(-c3nc(-c4cccc(C)c4)no3)n2)c1	1	-48	-6	7	0
